Measured values reported in the supplement of paper PMC4466140.

Tests used:
Assay in all cases: SPOT peptide array binding signal intensity (averaged, normalized) (arbitrary units (background-subtracted, floor 0; scale differs between SH3 domains)); higher = stronger binding of the SH3 domain to the peptide
AgAbp1 = target: AgAbp1
How it was run: (§1)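 GST-fused SH3 domains from four yeast species were expressed in E. coli BL21(DE3), purified on glutathione Sepharose and incubated at 10 μg/ml overnight at 4°C in TBS-based blocking buffer on cellulose membranes carrying synthetic 15-mer peptides, with cysteines replaced by serines. Bound protein was detected with anti-GST antibody, an HRP anti-mouse secondary and luminol, then imaged and quantified with Genespotter. Binding signal is the normalized, background-subtracted spot intensity averaged over replicates, in arbitrary units that differ between domains.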

AgBbc1 = target: AgBbc1
How it was run: as §1

AgBem1-D1 = target: AgBem1-D1
How it was run: as §1

AgBzz1-D1 = target: AgBzz1-D1
How it was run: as §1

AgBzz1-D2 = target: AgBzz1-D2
How it was run: as §1

AgCyk3 = target: AgCyk3
How it was run: as §1

AgFus1 = target: AgFus1
How it was run: as §1

AgHof1 = target: AgHof1
How it was run: as §1

AgHse1 = target: AgHse1
How it was run: as §1

AgLsb1 = target: AgLsb1
How it was run: as §1

AgLsb4 = target: AgLsb4
How it was run: as §1

AgMyo5 = target: AgMyo5
How it was run: as §1

AgNbp2 = target: AgNbp2
How it was run: as §1

AgRvs167 = target: AgRvs167
How it was run: as §1

AgSho1 = target: AgSho1
How it was run: as §1

AgSla1-D1-D2 = target: AgSla1-D1-D2
How it was run: as §1

AgSla1-D3 = target: AgSla1-D3
How it was run: as §1

CaAbp1-D1 = target: CaAbp1-D1
How it was run: as §1

CaAbp1-D2 = target: CaAbp1-D2
How it was run: as §1

CaBbc1 = target: CaBbc1
How it was run: as §1

CaBem1-D1 = target: CaBem1-D1
How it was run: as §1

CaBzz1-D1 = target: CaBzz1-D1
How it was run: as §1

CaBzz1-D2 = target: CaBzz1-D2
How it was run: as §1

CaCyk3 = target: CaCyk3
How it was run: as §1

CaFus1 = target: CaFus1
How it was run: as §1

CaHof1 = target: CaHof1
How it was run: as §1

CaHse1 = target: CaHse1
How it was run: as §1

CaLsb1 = target: CaLsb1
How it was run: as §1

CaLsb4 = target: CaLsb4
How it was run: as §1

CaMyo5 = target: CaMyo5
How it was run: as §1

CaNbp2 = target: CaNbp2
How it was run: as §1

CaRvs167 = target: CaRvs167
How it was run: as §1

CaRvs167-3 = target: CaRvs167-3
How it was run: as §1

CaSho1 = target: CaSho1
How it was run: as §1

CaSla1-D1-D2 = target: CaSla1-D1-D2
How it was run: as §1

CaSla1-D3 = target: CaSla1-D3
How it was run: as §1

ScAbp1 = target: ScAbp1
How it was run: as §1

ScBbc1 = target: ScBbc1
How it was run: as §1

ScBem1-D1 = target: ScBem1-D1
How it was run: as §1

ScBzz1-D1 = target: ScBzz1-D1
How it was run: as §1

ScBzz1-D2 = target: ScBzz1-D2
How it was run: as §1

ScCyk3 = target: ScCyk3
How it was run: as §1

ScFus1 = target: ScFus1
How it was run: as §1

ScHof1 = target: ScHof1
How it was run: as §1

ScHse1 = target: ScHse1
How it was run: as §1

ScLsb1 = target: ScLsb1
How it was run: as §1

ScLsb2 = target: ScLsb2
How it was run: as §1

ScLsb3 = target: ScLsb3
How it was run: as §1

ScLsb4 = target: ScLsb4
How it was run: as §1

ScMyo3 = target: ScMyo3
How it was run: as §1

ScMyo5 = target: ScMyo5
How it was run: as §1

ScNbp2 = target: ScNbp2
How it was run: as §1

ScPex13 = target: ScPex13
How it was run: as §1

ScRvs167 = target: ScRvs167
How it was run: as §1

ScSho1 = target: ScSho1
How it was run: as §1

ScSla1-D1-D2 = target: ScSla1-D1-D2
How it was run: as §1

ScSla1-D3 = target: ScSla1-D3
How it was run: as §1

SpAbp1-D1 = target: SpAbp1-D1
How it was run: as §1

SpBbc1 = target: SpBbc1
How it was run: as §1

SpBzz1-D1 = target: SpBzz1-D1
How it was run: as §1

SpBzz1-D2 = target: SpBzz1-D2
How it was run: as §1

SpCyk3 = target: SpCyk3
How it was run: as §1

SpHof1 = target: SpHof1
How it was run: as §1

SpHof1-2 = target: SpHof1-2
How it was run: as §1

SpHof1-3 = target: SpHof1-3
How it was run: as §1

SpHse1 = target: SpHse1
How it was run: as §1

SpLsb1 = target: SpLsb1
How it was run: as §1

SpLsb4 = target: SpLsb4
How it was run: as §1

SpMyo1 = target: SpMyo1
How it was run: as §1

SpNbp2 = target: SpNbp2
How it was run: as §1

SpPex13 = target: SpPex13
How it was run: as §1

SpRvs167 = target: SpRvs167
How it was run: as §1

SpSla1-D1-D2 = target: SpSla1-D1-D2
How it was run: as §1

SpSla1-D3 = target: SpSla1-D3
How it was run: as §1

B1: unnamed (peptide)
chain: KWVRRPKLMTPLTFS
SPOT peptide array binding signal intensity (AgAbp1): 205
SPOT peptide array binding signal intensity (AgBbc1): 73.5
SPOT peptide array binding signal intensity (AgBem1-D1): 169
SPOT peptide array binding signal intensity (AgBzz1-D1): 25
SPOT peptide array binding signal intensity (AgBzz1-D2): 8
SPOT peptide array binding signal intensity (AgCyk3): 3
SPOT peptide array binding signal intensity (AgFus1): 754
SPOT peptide array binding signal intensity (AgHof1): 110
SPOT peptide array binding signal intensity (AgHse1): 818
SPOT peptide array binding signal intensity (AgLsb1): 495
SPOT peptide array binding signal intensity (AgLsb4): 71
SPOT peptide array binding signal intensity (AgMyo5): ≤ 0
SPOT peptide array binding signal intensity (AgNbp2): 371
SPOT peptide array binding signal intensity (AgRvs167): 8
SPOT peptide array binding signal intensity (AgSho1): 185
SPOT peptide array binding signal intensity (AgSla1-D1-D2): 275
SPOT peptide array binding signal intensity (AgSla1-D3): 11.2
SPOT peptide array binding signal intensity (CaAbp1-D1): 498
SPOT peptide array binding signal intensity (CaAbp1-D2): 297
SPOT peptide array binding signal intensity (CaBbc1): 192
SPOT peptide array binding signal intensity (CaBem1-D1): 329
SPOT peptide array binding signal intensity (CaBzz1-D1): 164
SPOT peptide array binding signal intensity (CaBzz1-D2): 121
SPOT peptide array binding signal intensity (CaCyk3): 45
SPOT peptide array binding signal intensity (CaFus1): 1360
SPOT peptide array binding signal intensity (CaHof1): 1.5
SPOT peptide array binding signal intensity (CaHse1): 180
SPOT peptide array binding signal intensity (CaLsb1): 7
SPOT peptide array binding signal intensity (CaLsb4): 346
SPOT peptide array binding signal intensity (CaMyo5): 11.5
SPOT peptide array binding signal intensity (CaNbp2): 757
SPOT peptide array binding signal intensity (CaRvs167): 162
SPOT peptide array binding signal intensity (CaRvs167-3): 27.8
SPOT peptide array binding signal intensity (CaSho1): 522
SPOT peptide array binding signal intensity (CaSla1-D1-D2): 623
SPOT peptide array binding signal intensity (CaSla1-D3): 264
SPOT peptide array binding signal intensity (ScAbp1): 103
SPOT peptide array binding signal intensity (ScBbc1): 23
SPOT peptide array binding signal intensity (ScBem1-D1): 91.5
SPOT peptide array binding signal intensity (ScBzz1-D1): 50.5
SPOT peptide array binding signal intensity (ScBzz1-D2): 59
SPOT peptide array binding signal intensity (ScCyk3): 64.5
SPOT peptide array binding signal intensity (ScFus1): 1090
SPOT peptide array binding signal intensity (ScHof1): 3.75
SPOT peptide array binding signal intensity (ScHse1): 1650
SPOT peptide array binding signal intensity (ScLsb1): 132
SPOT peptide array binding signal intensity (ScLsb2): 15.5
SPOT peptide array binding signal intensity (ScLsb3): 166
SPOT peptide array binding signal intensity (ScLsb4): 32.5
SPOT peptide array binding signal intensity (ScMyo3): 3.5
SPOT peptide array binding signal intensity (ScMyo5): 5.25
SPOT peptide array binding signal intensity (ScNbp2): 818
SPOT peptide array binding signal intensity (ScPex13): 56.8
SPOT peptide array binding signal intensity (ScRvs167): 121
SPOT peptide array binding signal intensity (ScSho1): 1880
SPOT peptide array binding signal intensity (ScSla1-D1-D2): 735
SPOT peptide array binding signal intensity (ScSla1-D3): 161
SPOT peptide array binding signal intensity (SpAbp1-D1): 289
SPOT peptide array binding signal intensity (SpBbc1): 7
SPOT peptide array binding signal intensity (SpBzz1-D1): 176
SPOT peptide array binding signal intensity (SpBzz1-D2): 0.5
SPOT peptide array binding signal intensity (SpCyk3): 7
SPOT peptide array binding signal intensity (SpHof1): 158
SPOT peptide array binding signal intensity (SpHof1-2): 17
SPOT peptide array binding signal intensity (SpHof1-3): 450
SPOT peptide array binding signal intensity (SpHse1): 666
SPOT peptide array binding signal intensity (SpLsb1): 466
SPOT peptide array binding signal intensity (SpLsb4): 500
SPOT peptide array binding signal intensity (SpMyo1): 8.75
SPOT peptide array binding signal intensity (SpNbp2): 558
SPOT peptide array binding signal intensity (SpPex13): 217
SPOT peptide array binding signal intensity (SpRvs167): 34.2
SPOT peptide array binding signal intensity (SpSla1-D1-D2): 1.5
SPOT peptide array binding signal intensity (SpSla1-D3): 62

B2: unnamed (peptide)
chain: SRSKPLPLTPNSKYN
SPOT peptide array binding signal intensity (AgAbp1): 197
SPOT peptide array binding signal intensity (AgBbc1): 15.2
SPOT peptide array binding signal intensity (AgBem1-D1): 16
SPOT peptide array binding signal intensity (AgBzz1-D1): 195
SPOT peptide array binding signal intensity (AgBzz1-D2): 111
SPOT peptide array binding signal intensity (AgCyk3): 1
SPOT peptide array binding signal intensity (AgFus1): 6.5
SPOT peptide array binding signal intensity (AgHof1): 24.2
SPOT peptide array binding signal intensity (AgHse1): 10.5
SPOT peptide array binding signal intensity (AgLsb1): 1
SPOT peptide array binding signal intensity (AgLsb4): 9
SPOT peptide array binding signal intensity (AgMyo5): ≤ 0
SPOT peptide array binding signal intensity (AgNbp2): 8.5
SPOT peptide array binding signal intensity (AgRvs167): 1.67
SPOT peptide array binding signal intensity (AgSho1): 3200
SPOT peptide array binding signal intensity (AgSla1-D1-D2): 21.5
SPOT peptide array binding signal intensity (AgSla1-D3): 8.5
SPOT peptide array binding signal intensity (CaAbp1-D1): 64
SPOT peptide array binding signal intensity (CaAbp1-D2): 249
SPOT peptide array binding signal intensity (CaBbc1): 30
SPOT peptide array binding signal intensity (CaBem1-D1): 29.5
SPOT peptide array binding signal intensity (CaBzz1-D1): 384
SPOT peptide array binding signal intensity (CaBzz1-D2): 162
SPOT peptide array binding signal intensity (CaCyk3): 4
SPOT peptide array binding signal intensity (CaFus1): 83
SPOT peptide array binding signal intensity (CaHof1): ≤ 0
SPOT peptide array binding signal intensity (CaHse1): 8.25
SPOT peptide array binding signal intensity (CaLsb1): 0.5
SPOT peptide array binding signal intensity (CaLsb4): 10.5
SPOT peptide array binding signal intensity (CaMyo5): 10
